Data published in the supplement of paper PMC6555819.

Tested on: VDR:RXRa (NR concentration 270 nM, RXRa partner concentration 90 nM)
Test: PBM binding z-score (relative to random genomic background probes); higher = stronger binding; sequences stand for … in GC…GCGATTGACAGCGTAGAATGAAGG
Experimental: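 Protein-binding microarray (Agilent 4x180K custom design, double-stranded 60-nt probes: 5' GC cap, 34-nt variable region, 24-nt constant primer region; full probe sequence given). Purified or IVT nuclear receptor:RXRα heterodimers (3:1 NR:RXRα, mostly 270:90 nM) or homodimers were incubated for 1 h in PBS with 2% milk and no ligand, then detected with Alexa488 antibodies. Fluorescence from o1-orientation probes (~5 replicates averaged) was converted to z-scores against 500 random hg19 background probes. Variable regions are seed direct-repeat (DR0–DR5) sites, all their single-nucleotide variants and half-site ablations.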

Sequence	PBM binding z-score
GTACAAAGGTGAATAGGTCGTTGATGAGTAGGCG	2.18
CCAACTGGGGCAAAGGTTACCATACTCAGTACGA	1.7
CGTCCAAGGTCATAGGAGGTCAGTGGAGACAGAT	6.87
ACCGAAAGGTCGACGAGGTGAGTATACACCGTTT	5.14
ACTTGTTGGTCAGCTGAGGTCACACACAATTCGG	4.61
CGCCCAAGGTCAGAGAGGTCAGTGAATGCCGAGT	7.36
CCTGACGGGTCACTGACAGGTTATAGCATTTGGA	2.94
GCTGCTAGGTCACGTTGGTCAGCTAACGGGTACG	2.29
ATCGAAAGCTCGACGAGGTGAGTATACACCGTTT	-0.25
GGAACGAGGGCATTCGCGTTGATAGCATGGCGAT	1.53
GGAACGCGGGCAAGTTGATAGCAGAGTTTGATGG	-0.834
AATACAGGGTCACTAGGGCAGAGTAGGTACGAAT	4.5
GCTAGCAGGCCATTTGGGTCACTCCATGACGGGC	0.513
CCTTACGGGTCACTGACAGGTGATAGCATTTGGA	4.2
GCATATAGGTAATCCAAGGTGAAAGTCCGATTGT	0.373
GCTTGTAGATCTAGGTTAAGAAAGACTAAGCTAA	-0.392
TCTAGTTGGTCAAAGATCACACACTCGAAATGCG	1.29
TAGCCTAGGTCATCCAGGGGCCAGTATAGAAAGC	3.1
ATCTCTAGGTAAAAGTTGAGTGAATCCCGAGGAT	-0.00666
TCGAGTATGTTAGGGGCATTCAGAATGGCGTCGA	0.88

Sequence	PBM binding z-score
GCGACTGGGGCAAAGCGGGTTACCATAAGGTTGG	0.145
CCTACTGGGCCATGCAGAGGTCATTGATCATATG	3.86
CGTCCAAGGTCATAGGATGTCAGTGAAGACAGAT	4.77
TCATATACGTAAAGGTGAAAGTCGAACGATATGA	1.05
CCTACTGGGCCAGTCAGAGGTCATTGATCATATG	3.67
CCAGACAGGTGAGAAGGTAACTCGGCCTCGATTA	-0.138
AATCAAAGTTCACTAGGTAACGTAAGATTCAGCT	3.91
TGAATGAGCTTAAAGATCAGGGAACGTGGCGTCG	-0.548
ATCGAAAGTTCGACGAGGTGAGTATACACCGTTT	2.81
AGAACCAGGGCACGCTGAGTTGATAGCAGAGTAG	0.532
CCTGCTAGGTCAATGGTCAGCTTAAGCAGCTCGC	1.03
ATCGAAAGGTCGACGAGGTGAGTTTACACCGTTT	5.25
GCTTACGGGTCAAAGGTTTTAGCATGAATAGAAT	4.08
CCTAGTTGGTCAAGGTTACACACGCTATAGGTAC	1.5
TCTTGTAGATCAATAGAGGTTAAGAGAGTGCGCT	2.79
ATATGTAGGTTAGCTGGGGTCGTTCAGACTAGGC	4.67
CGTCCAAGTTCAAAGGTCAGTGAAGAGATGACGG	6.37
GCAGACAGCTGAAACGCAGGTAACTCAGGGTGGC	-0.826
TCTAGTTGGTCAAAGGTGACACACTCGAAATGCG	1.92
AGAATGAGGTTATACGTAGATCCGGGAAGAAAGT	1.15
